Sfp inh – blocks B. subtilis Sfp PPTase activity; Q9F4F7; Biochemical Sfp PPTase activity, qHTS; Potency, µM, without a hit: largest response in the series, negative = inhibition, actives largely listed as inhibitors; 310,000 tested, 3.5% active; AID 1490;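 note: the enzyme is Sfp with the accession as filed and its product quenches rhodamine fluorescence; 0% = enzyme reaction without inhibitor and -100% = no enzyme wells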
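Fluorescence-quenching assay with 15 nM Sfp, 5 uM rhodamine-CoA and 12.5 uM BHQ-2-labelled ybbR peptide in pH 7.6 Hepes/MgCl2 buffer. Enzyme was pre-incubated with compound for 15 min at room temperature. Rate was taken from the 30-min fluorescence change (525/598 nm).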
PINK1 expr mod – PINK1 expression modulation | PINK1 immunofluorescence, high-content cytometry, 24 h | 410,000 tested, 0.2% active | Potency, µM (top dose mostly 76.6 µM), for inactives: at the top dose activation (PINK1 increase), most hits filed as activators | AID 624263; active = well fitted activation curve with a large enough effect; inconclusive = small, poorly fitted or top-dose-only effect; cell line not stated here; note: % of control where 0% means no effect; nearly all actives have a fitted effect of over 65% in size
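A stable cell line was treated with compounds at 5 concentrations for 24 hours, with CCCP as control. PINK1 levels and mitochondrial localization were measured by immunofluorescence with mitochondrial, cell and nuclear markers after fixation, read by laser-scanning cytometry.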
VP16 counter – inhibits Gal4-VP16 luciferase reporter, ROR gamma counter-screen. Potency, µM (top dose mostly 53.6 µM), for inactives: top-dose activity, negative = inhibition, most hits filed as inhibitors. AID 2546. Drosophila S2 Gal4-VP16 UAS-luciferase, luminescence, 20 h. 310,000 tested, 3.5% active;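 note: Gal4-VP16 expression switched on by copper sulfate through the metallothionein promoter; % is set by controls: 0 for no effect and ±100 for the full control effect; nearly all actives have a fitted effect of over 50% in size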
ClpP mod – qHTS Assay for Activators of ClpP; 340,000 tested, 1.9% active; ATP-dependent Clp protease proteolytic subunit (Bacillus subtilis (strain 168)), P80244; Potency, µM (highest dose often 57.5 µM), inactives show at the highest dose activity change, negative = active; purified B. subtilis ClpP, FRET peptide cleavage, 20 min; active = well fitted falling curve with a large enough effect; inconclusive = small, poorly fitted or top-dose-only effect; inactive = no such curve, though single readings can be large or run the other way; note: the source files actives as falling curves though it sought activators and does not explain the sign; nearly all actives have a fitted effect of over 65% in size
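FRET quenching reversal measured ClpP activation: 10 microg/mL B. subtilis ClpP at pH 8 with the FRET-FV decapeptide, read at 430 nm after 320 nm excitation. The 20-min minus 0-min signal was scaled between DMSO/no-enzyme wells and ADEP (5.8 microM final).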
RORg inh – ROR gamma (mouse) transcription inhibition; P51450; Drosophila S2 Gal4-RORgamma UAS-luciferase reporter, 20 h; Potency, µM (top dose mostly 53.6 µM), inactives show at the highest dose activity change, negative = inhibition, most hits filed as inhibitors; 310,000 tested, 5.4% active; note: % is set by controls: 0 for no effect and ±100 for the full control effect; nearly all actives have a fitted effect of over 60% in size
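Luciferase reporter read in Schneider cells carrying Gal4-RORγ (mouse) and UAS-Photinus luciferase; cells given compound 1 h before 700 uM copper sulfate induction, then incubated 20 h at ambient temperature.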
Epigenetic derep – epigenetic control regulation, reporter derepression; 280,000 tested, 0.2% active; Potency, µM (doses to about 53.9 µM), inactives show at the top dose GFP activation, most hits filed as activators; murine LDR cells, GFP reporter derepression, 30 h; note: % of control where 0% means no effect; nearly all actives have a fitted effect of over 60% in size
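Murine LDR cells carrying a silenced, genomically integrated CMV-driven GFP reporter were exposed to compound for 30 hours at 37 C. After PBS washes, GFP-positive cells (20–120 um objects) were counted by laser-scanning microplate cytometry.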
* hit, by the source's call; u = inconclusive; x = no result given; [ ] = another dose, or the depositor's remark. Hits are enriched below; roughly 8.1% of the tested compounds scored in any of these assays. Unless noted, calls come from the whole dose curve; as a rule, active = well fitted curve in the direction sought with a large enough effect; inconclusive = small, poorly fitted or top-dose-only effect, or another doubt; inactive = no such curve, though single readings can be large; an effect the other way counts as inactive or inconclusive. Potency is the fitted concentration of half-maximal effect.

SMILES | Sfp inh | PINK1 expr mod | VP16 counter | ClpP mod | RORg inh | Epigenetic derep
O=Cc1ccc(O)cc1 | x | x | x | 2% | x | x
CCOc1ccc(NC(=S)Nc2cccc3ccccc23)cc1 | -25% | 0% | 8.9µM* | 3% | 7.9µM* | x
COC(=O)/C=C1\SC(=NC(=O)c2ccc(C)cc2)NC1=O | 35µM* | 1% | u | x | u | -5%
CCNc1ccccc1CP(=O)(c1ccccc1)c1ccccc1O (stereo not drawn) | 1.4µM* | 0% | 7% | x | -18% | x
CC(=O)c1sc2nc(C)c3c(c2c1N)CCCC3 | u | -1% | -12% | x | -14% | -1%
O=c1c(Cl)c(Cl)cnn1Cc1ccc(F)cc1 | 1% | -2% | u | 0% | u | -1%
CC[C@H](C)[C@H](NC(=O)[C@H](Cc1ccccc1)NC(=O)[C@H](C)NC(=O)[C@H](CC(=O)O)NC(=O)[C@H](CCCCN)NC(=O)[C@H](CO)NC(=O)[C@@H]1CCCN1C(=O)[C@@H]1CCC(=O)N1)C(=O)NCC(=O)N[C@@H](CC(C)C)C(=O)N[C@@H](CCSC)C(N)=O | 3% | x | -7% | x | 0% | x
C#CCOCCOCCOCCNc1nc(N2CCN(C(=O)C(Cc3ccc(O)cc3)n3cc(C(N)CC(C)C)nn3)CC2)nc(N2CCN(C(=O)C(Cc3cc4ccccc4[nH]3)n3cc(C(N)C(C)CC)nn3)CC2)n1 (stereo not drawn) | -3% | x | -3% | x | -15% | -1%
CCC(C)C(NC(=O)C(Cc1ccc(O)cc1)NC(=O)C(N)C(C)C)C(=O)NC(Cc1cnc[nH]1)C(=O)N1CCCC1C(=O)NC(Cc1ccccc1)C(=O)O (stereo not drawn) | -14% | x | -6% | x | -1% | x
CCCN1C2CCCC1CC(NC(=S)Nc1cccc(C)c1C)C2 (stereo not drawn) | -3% | 0% | -8% | 1% | 5% | -1%
C/C=C/c1ccc(OCC(O)CNCCc2ccc(OC)cc2)c(OC)c1 (stereo not drawn) | 79µM* | -1% | 2% | -7% | -1% | x
COc1cccc2nc(-c3cccs3)nc(NN3C(=O)C=C(C)C3=O)c12 | u | x | 5µM* | x | 6.3µM* | x
O=C(NCCCN1CCCCCC1)c1ccc2c(c1)sc1nc(-c3ccccc3)cn12 | x | 0% | x | -29% | x | 1%
O=C(Oc1cccc2cccnc12)c1ccc(N2C(=O)C3C4CCC(C4)C3C2=O)cc1 (stereo not drawn) | u | 1% | 5µM* | -2% | 2.8µM* | -1%
Oc1ccc2ccccc2c1N=Nc1ccccn1 | -15% | -3% | u | -1% | 0.28µM* | u
O=S(=O)(c1ccc2nc(-c3ccco3)c(-c3ccco3)nc2c1)N1CCOCC1 | 10µM* | 2% | -14% | -11% | -17% | 13%
CC(=O)OC[C@@H]1O[C@@H](O/N=C2/C[C@@H](O)[C@@H](O)[C@@H]3[C@@H]4C(=O)N(Cc5ccccc5)C(=O)[C@H]4CC[C@@H]23)[C@H](OC(C)=O)[C@H](OC(C)=O)[C@@H]1OC(C)=O | 0% | x | 4%[10 µM] | x | 14%[10 µM] | 1%[10.1 µM]
CN(C)c1ccc(NC(=O)/C=C/c2ccccc2Cl)cc1 | 1% | u | -10% | -2% | 0.056µM* | u
Fc1ccc(-c2csc(-c3nc(-c4ccc(Br)s4)cs3)n2)cc1 | x | -1% | x | -3% | x | -1%
O=C1C2=CC[C@H]3C(=O)N(C[C@@H]4CCCO4)C(=O)[C@@H]3[C@@H]2[C@H](O)[C@@H]2O[C@H]12 | -12% | x | u | x | u | u
O=C(c1ccc(COc2ccc3ccccc3c2)o1)N1N=C(C(F)F)CC1(O)C(F)F (stereo not drawn) | 32µM* | -1% | u | -2% | u | -2%
Cc1ccc(-c2c(C(=O)Nc3ccccc3C)c(C)[nH]c(=S)c2C#N)o1 | 2.8µM* | 2% | -24% | x | 8% | 1%
CCCOc1ccc(C(=O)NNC(=S)NC(=O)c2cccs2)cc1 | 28% | 3% | 7.9µM* | x | 8.9µM* | x
CC(=O)c1ccc(N2CCN(C(=O)C3CCC3)CC2)cc1 | 89µM* | 5%[38.3 µM] | -1% | -5% | 22% | 0%
Cc1cc2ccccc2c(=O)n1CC(=O)NCC1COc2ccccc2O1 (stereo not drawn) | 6% | 1% | -5% | 25µM* | 30% | 0%
SMILES | Sfp inh | PINK1 expr mod | VP16 counter | ClpP mod | RORg inh | Epigenetic derep
COc1ccc(OC)c(CC2C(=O)Nc3ccc(Br)cc32)c1 (stereo not drawn) | x | 4% | x | 4% | x | 6%
O=C1NC(=O)c2cc(NC(=O)C3CCCO3)ccc21 (stereo not drawn) | 17% | 9%[38.3 µM] | -1% | 28µM* | -8% | 3%
CCOc1ccccc1NC(=O)CCNC(=O)Cn1ccc2ccccc2c1=O | 15% | 2% | -4% | x | 6% | x
COc1cc(OC)cc(OC2(C)CCN(Cc3ccc(OC(C)C)cc3)C2)c1 (stereo not drawn) | x | 45µM* | x | -2% | x | x
O=C(/C=C/c1ccccc1)c1ccccc1 | u | 1% | -7% | 0% | -44% | u
O=C(c1ccc(CSc2nc3ccncc3[nH]2)cc1)N1CCN(c2cccc(Cl)c2)CC1 | -4% | 2% | 11µM* | 0% | u | 5%
CC(Sc1nccn1C)C(=O)Nc1ccccc1C#N (stereo not drawn) | x | 2% | x | 0% | x | -1%
CCC(C)C(=O)N1c2ccccc2C(=C2SC(C(=O)OC)=C(C(=O)OC)S2)C(=S)C1(C)C (stereo not drawn) | 50µM* | 0% | -17% | -1% | -10% | -3%
CCNC(=O)C1CCN(c2nc3ccccc3nc2C(F)(F)F)CC1 | x | 1% | x | 1% | x | -3%
CCc1cccc(NC(=O)CSc2nncn3c2cc2sccc23)c1 | x | 1% | x | -1% | x | 0%
Cc1cc(C)c(NC(=O)C(=O)NCC(c2cccnc2)N2CCN(c3ccccc3F)CC2)c(C)c1 (stereo not drawn) | x | 5% | x | 0% | x | 2%
CCCCN(C)CC(O)Cn1cc(/C=C/C(=O)c2ccc(OCC)cc2)c2ccccc21 (stereo not drawn) | 45µM* | -2% | -27% | 0% | u | 6%
Cc1ccccc1NC(=O)Cn1c(CCC(=O)O)ccc1-c1cccs1 | -21% | 0% | -6% | x | -32% | 3%
O=C1CCC[C@@H]2C[C@@]3(C[C@@H]4CCN1[C@H]24)Nc1cc([N+](=O)[O-])ccc1NC3=NCc1ccccc1 | x | x | x | -1% | x | x
CC(C)c1ccc(N2C(=O)CS(=O)(=O)C23C(=O)N(Cc2cccc(F)c2)c2ccccc23)cc1 (stereo not drawn) | x | -5% | x | 0% | x | -1%
C=CCC1S/C(=N/N=C/c2cccs2)NC1=O (stereo not drawn) | 4% | 0% | 5.6µM* | 1% | 2µM* | -3%
Cc1cc2nccc(/C=C/c3ccc(N(C)C)cc3)c2cc1C | x | x | x | -4% | x | x
CCNc1ccc(/C=C/c2ccnc3ccccc23)cc1 | x | 3% | x | 1% | x | x

Screens: PubChem BioAssay, National Center for Advancing Translational Sciences (NCATS)
